Source: article PMC4336329 (PLoS ONE, 2015)
Among all 310,000 compounds or so, about 14,000 (4.5%) showed an effect of 50% or more. Effects have a minus sign here. The sample as a whole holds a higher share of strong results than the screen did.

Biological target: human ether-à-go-go-related gene (hERG) potassium channel (human, UniProt Q12809)
Assay: primary screen, population patch clamp on CHO cells stably expressing hERG; higher = less effect of the substance
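Note: peak tail current of the secondary pulse compared with the same well before compound.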

Chain of human ether-à-go-go-related gene (hERG) potassium channel (Q12809 whole entry, looked up): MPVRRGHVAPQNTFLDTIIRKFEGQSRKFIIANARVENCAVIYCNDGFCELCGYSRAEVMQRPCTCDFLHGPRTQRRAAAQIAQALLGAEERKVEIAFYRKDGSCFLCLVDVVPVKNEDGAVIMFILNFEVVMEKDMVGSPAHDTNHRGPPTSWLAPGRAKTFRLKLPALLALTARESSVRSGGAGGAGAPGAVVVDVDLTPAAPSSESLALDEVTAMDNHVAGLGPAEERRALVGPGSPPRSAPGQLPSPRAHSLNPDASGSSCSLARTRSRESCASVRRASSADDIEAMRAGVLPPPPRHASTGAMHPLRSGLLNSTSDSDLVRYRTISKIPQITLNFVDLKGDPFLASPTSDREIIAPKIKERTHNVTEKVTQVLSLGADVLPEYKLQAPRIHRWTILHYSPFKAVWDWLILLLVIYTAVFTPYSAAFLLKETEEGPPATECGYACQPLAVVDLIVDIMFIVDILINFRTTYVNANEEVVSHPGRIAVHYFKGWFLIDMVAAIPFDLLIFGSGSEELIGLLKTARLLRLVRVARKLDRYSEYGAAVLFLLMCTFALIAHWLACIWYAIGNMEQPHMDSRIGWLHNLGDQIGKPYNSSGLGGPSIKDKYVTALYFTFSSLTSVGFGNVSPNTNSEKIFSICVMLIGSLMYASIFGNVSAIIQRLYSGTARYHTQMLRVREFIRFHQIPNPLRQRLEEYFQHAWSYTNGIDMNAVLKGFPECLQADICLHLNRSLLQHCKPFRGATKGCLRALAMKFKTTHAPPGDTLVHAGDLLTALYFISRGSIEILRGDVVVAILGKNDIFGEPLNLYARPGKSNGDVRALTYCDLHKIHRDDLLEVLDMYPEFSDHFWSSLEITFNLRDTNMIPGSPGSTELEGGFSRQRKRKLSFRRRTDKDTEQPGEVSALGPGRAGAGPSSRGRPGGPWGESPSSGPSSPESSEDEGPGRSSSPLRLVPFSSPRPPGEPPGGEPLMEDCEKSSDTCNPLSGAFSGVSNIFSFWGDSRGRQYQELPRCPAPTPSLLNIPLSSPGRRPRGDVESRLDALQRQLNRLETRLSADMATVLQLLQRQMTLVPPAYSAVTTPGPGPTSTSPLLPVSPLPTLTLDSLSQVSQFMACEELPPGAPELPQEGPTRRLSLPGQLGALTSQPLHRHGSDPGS

| SMILES | hERG current change (%, negative = inhibition) at 10uM [%] |
| --- | --- |
| N#CCCn1cc(C(=O)Nc2ccc([N+](=O)[O-])cc2)c(-c2ccc3c(c2)OCCO3)n1 | -72.8 |
| CC(=O)Nc1ccc(CN2CCN(Cc3ccc(C)cc3)C(CCO)C2)cc1 (centres unmarked) | -34.5 |
| COc1ccccc1NC(=S)N(c1ccccc1)C(C)C | 6.18 |
| CCc1cc(=O)oc2c(C)c(OCC(=O)NCCN3CCOCC3)ccc12 | -0.348 |
| COc1ccc(CN(C)C(=S)Nc2ccc(OC(F)F)cc2)cc1 | -58.9 |
| COc1ccc(NC(=O)CSc2nc3ccccc3c(=O)n2CCNC(C)=O)cc1 | -73.6 |
| CCn1c(COc2ccc(=O)n(-c3ccccc3)n2)n[nH]c1=S | 23.3 |
| CCCCn1c(CN2CCN(c3ccccc3)CC2)nc2c1c(=O)n(C)c(=O)n2C | -45.7 |
| CN(C)S(=O)(=O)c1ccc(Cl)c(NC(=O)CSc2nc3c(cc2C#N)C(=O)CC(C)(C)C3)c1 | -65.3 |
| Cc1cccc(C(=O)Nc2ccccc2SCC2CSc3nc4ccccc4c(=O)n32)c1 (centres unmarked) | -80.4 |
| Cn1nc(C(=O)NCCCN2CCCCC2)c2c1-c1ccccc1S(=O)(=O)C2 | -0.878 |
| O=C(Nc1ccc(N2CCOCC2)cc1)c1cc2ccccc2o1 | 4.38 |
| Cc1ccccc1CN1CCc2cc([N+](=O)[O-])ccc21 | 19.1 |
| O=C1C2C3C=CC(C4CC34)C2C(=O)N1c1cc(Cl)ccn1 (centres unmarked) | 2.55 |
| O=[N+]([O-])c1cc(C(F)(F)F)ccc1Sc1nccn1Cc1ccccc1 | -30.3 |
| CN(C)c1nc(-c2cccnc2)nc(-c2ccccc2)c1C#N | 10.3 |
| O=C(NCc1ccco1)/C(=C/c1ccco1)NC(=O)c1ccccc1 | 4.34 |
| COc1cccc(=O)c2c(C)oc(C)c12 | 3.11 |
| CCn1c(CCNC(=O)c2ccc(OC)cc2)nnc1SCC(=O)Nc1ccccc1F | -22.7 |
| CCc1ccccc1NC(=O)COc1ccc2c(c1)OCO2 | -4.6 |

| SMILES | hERG current change (%, negative = inhibition) at 10uM [%] |
| --- | --- |
| Br.CCN(CC)CCn1c(=N)n(CC(=O)c2ccc(C)cc2)c2ccccc21 | -40.8 |
| Cn1cccc1Cc1nnc(SCC(=O)NC2CCCC2)n1-c1ccc(F)cc1 | -19 |
| O=S(=O)(c1ccccc1)N(CC(O)Cn1c2ccccc2c2ccccc21)c1ccccc1 (centres unmarked) | 14.9 |
| Cc1cc(Cl)ccc1NC(=O)CSc1nnc(Cc2cccs2)n1Cc1ccco1 | -45.3 |
| CCCN1CCC(NC23CC4CC(CC(C4)C2)C3)CC1 | 22.1 |
| CCCNC(=O)c1[nH]c(C)c(C(C)=O)c1C | 19.3 |
| COc1ccc(CNC(=O)CSc2ccc(Br)cc2)cc1OC | -63.1 |
| Cc1ccc2nc3c(c(Nc4ccc5c(c4)OCCO5)c2c1)CCC3.Cl | -51.7 |
| CCCCC(O)(CCCC)C(=O)N/N=C(\C)c1ccc(Cl)cc1 | -66.9 |
| O=C(Nc1ccc(S(=O)(=O)NCC2CCCO2)cc1)c1ccccc1 (centres unmarked) | 2.19 |
| CCOC(=O)c1c(NC(=O)CSc2nnc(-c3ccncc3)n2Cc2ccco2)sc(C)c1C | -19.3 |
| CN1CCN(Cc2nc(-c3cccs3)no2)CC1c1ccccc1 (centres unmarked) | -8.45 |
| O=C(CN1C(=O)NC(c2ccccc2)(c2ccccc2)C1=O)NC1CCS(=O)(=O)C1 (centres unmarked) | 5.23 |
| O=C(c1ccc2c(c1)OCO2)C1CCCN(Cc2cccc(C(F)(F)F)c2)C1 (centres unmarked) | -20.5 |
| Nc1nc2c(Cl)ccc(Cl)c2s1 | 10.7 |
| CCCCCN(C(=O)CCC(=O)OCc1cccc(Cl)c1)c1c(N)n(CCCC)c(=O)[nH]c1=O | 8.16 |
| CCn1cc(C(=O)NC2CCCCC2)c(=O)c2ccc(C)nc21 | 8.6 |
| CN(CCc1ccccn1)C(=O)Nc1ccc(F)cc1 | 12.7 |
| COc1ccc(Cl)cc1S(=O)(=O)N1CCCC(C(=O)N2CCCC2)C1 (centres unmarked) | -5.2 |
| Cc1ccc(NC(=O)c2sc3ncn(CC(=O)N4CCN(c5ccccn5)CC4)c(=O)c3c2C)cc1Cl | -7.77 |

| SMILES | hERG current change (%, negative = inhibition) at 10uM [%] |
| --- | --- |
| CC(=O)N1c2c(cc(Br)cc2S(=O)(=O)N2CCOCC2)CC1C (centres unmarked) | -0.158 |
| Cc1cc(C)nc(N2CCC(C(=O)NC3CCCc4ccccc43)CC2)n1 (centres unmarked) | 17.6 |
| Clc1cccc(OCCN2CCN(CCOc3cccc(Cl)c3)CC2)c1 | -70.8 |
| COc1ccccc1N1CCN(C2CCN(S(=O)(=O)c3ccc(C)cc3)CC2)CC1 | -36.4 |
| C/C(=N/Nc1ccccc1[N+](=O)[O-])c1ccc([N+](=O)[O-])cc1 | 5.07 |
| COc1ccc(-c2cc(C(F)(F)F)nc(SCC(=O)NCc3cccs3)n2)cc1OC | -3.84 |
| O=C(c1ccc2c(c1)OCO2)C1CCCN(Cc2c(F)ccc(F)c2F)C1 (centres unmarked) | -15.8 |
| CCC[C@@H](CNC)NC[C@H](Cc1ccccc1)NCCCCc1ccccc1 | -6.02 |
| CN(Cc1ccccc1)CC1CCCN(CCc2ccccc2F)C1 (centres unmarked) | -49.9 |
| O=C(N/N=C/c1cccs1)c1cccc(NC(=O)c2ccc(Cl)cc2)c1 | 7.57 |
| CC(C)CNC(=O)CCc1nc(-c2ccccc2)no1 | 10.4 |
| Cc1ccc(C)c(Nc2cc(C)nc3ccccc23)c1 | -49.5 |
| COC(=O)c1cc(Br)c(=O)n(-c2ccc(OC)cc2)c1 | -0.31 |
| O=C(CSc1nc2c(sc3ccccc32)c(=O)n1CCCN1CCCC1)NCc1ccccc1 | -80.8 |
| Cc1ccnc(NC(=O)c2cccc(S(=O)(=O)N3CCCc4ccccc43)c2)c1 | -1.95 |
| CCCCC1(c2ccc(F)cc2)NC(=O)N(CC(=O)N2CCN(C(=O)c3ccco3)CC2)C1=O (centres unmarked) | -52.6 |
| Cc1c(NS(=O)(=O)c2cccc(C(=O)NCc3ccncc3)c2)c(=O)n(-c2ccccc2)n1C | 6.38 |
| Cc1nn(C(C)C)c(C)c1CN1CCCC(C(=O)c2cccc(OC(C)C)c2)C1 (centres unmarked) | -39.6 |
| N#CC1=C(N)Oc2c(c(=O)oc3ccccc23)C1c1cccnc1 (centres unmarked) | 5.62 |
